What all share (test): NCI-60 one-dose screen, 48 h (100 = growth as untreated, 0 = no growth, -100 = all killed)
Conditions in all cases: 10 µM unless noted

Assay [1] concerns NCI-H23 lung.
The test system of assay [2] is NCI-H226 lung.
Assay [3] has as its system NCI-H322M lung.
In assay [4] the test system is HOP-62 NSCLC.
Assay [5] concerns NCI-H460 lung.
Assay [6] deals with HOP-92 NSCLC.
Assay [7] has as its system NCI-H522 lung.
Assay [8] deals with A549/ATCC NSCLC.
For assay [9], the system named is 786-0 renal.
Assay [10] deals with COLO 205 colon.
In assay [11] the test system is DU-145 prostate.
For assay [12], the system named is K-562 leukemia.
The subject of assay [13] is MALME-3M melanoma.
The test system of assay [14] is MDA-MB-231 breast.
Assay [15] deals with RXF 393 renal.
For assay [16], the system named is SF-268 CNS.
Assay [17] concerns SF-295 CNS.
The subject of assay [18] is SF-539 CNS.
In assay [19] the test system is UACC-257 melanoma.
In assay [20] the test system is M14 melanoma.

The values below come from PubChem BioAssay (NCI).

The structures appear in SMILES notation. Compounds without any hit were thinned out: in the full panel of roughly 83,000, 20% have a hit.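 Treatment: one concentration, 48 hours, 96-well format. Scoring: percent growth, with anything below 10 considered active.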 A number with no mark means an inactive call. Active and inactive are the calls of the source.

In the case of `COc1cc(/C=C/C(=O)/C=C/c2cc3ccc(Cl)cc3n(Cc3ccccc3)c2=O)ccc1O`, the growth in assay [1] is -20.6% (active); in assay [2], -6.08% (active); in assay [3] it was 23.9%; in assay [4], -6.74% (active); in assay [5], -29.1% (active); in assay [6] it was -5% (active). The growth in assay [7] is -37.6% (active); in assay [8], -3.99% (active); in [9], -55.7% (active); in assay [10] it was 7.89% (active); in assay [11], -35.1% (active); in [12], 3.2% (active). Besides, the growth in assay [13] is 4.83% (active); in [14], -16.7% (active); in [15] it was -79.9% (active); in [16] it was 13.7%; in assay [17] it was 5.91% (active); in [18] it was 9.94% (active). The growth is -13.9% (active) in assay [19] and -11.3% (active) in assay [20].

As for `COc1ccc(-c2nc(C#N)c(NCC(c3ccc(Cl)cc3)N3CCCCC3)o2)cc1` (stereo not given), the growth in assay [1] is 91.7%; in assay [2], 96%; in [3], 83.7%; in assay [4], 107%; in [5] it was 101%; in [6] it was 89.3%. For the same compound, the growth is 84.6% in assay [7]; 93.5% in assay [8]; 92.5% in assay [9]; 87.6% in assay [10]; 94% in assay [11]; 76.7% in assay [12]. The growth in [13] is 91.4%; in [14], 102%; in [15], 71.8%; in assay [16], 89.7%; in assay [17], 96.1%; in [18], 101%. Moreover, the growth in assay [19] is 109%; in [20], 92.7%.

On to `COc1cc(/C=C/C(=O)c2ccc(NC(=O)CSc3nnc(-c4cc(OC)c(OC)c(OC)c4)n3-c3ccccc3)cc2)cc(OC)c1OC`, for which the growth in [1] is -3.58% (active); in assay [2] it was -64% (active); in assay [3], 64.5%; in assay [4], -9.19% (active); in assay [5] it was 13%; in assay [6], 53.9%. The growth in assay [7] is -4.14% (active); in [8], 20.2%; in [9], -52% (active); in assay [10], 10.2%; in assay [11] it was 26.5%; in assay [12], 6.66% (active). In addition, the growth was 67.7% in assay [13]; 42.7% in [14]; -55.4% (active) in assay [15]; 34.3% in assay [16]; 17.7% in assay [17]; 18.6% in [18]. In addition, the growth was 45.8% in [19] and -9.25% (active) in [20].

As for `NCCN1CCNCC1`, the growth is 94.6% in [1]; 89.6% in assay [2]; 116% in assay [3]; 103% in [4]; 108% in assay [5]; 100% in assay [6]. Further, the growth was 91.4% in assay [7]; 102% in assay [8]; 101% in assay [9]; 122% in [10]; 104% in [11]; 106% in [12]. Besides, the growth in assay [13] is 109%; in [14], 105%; in assay [15], 135%; in [16] it was 102%; in [17], 109%; in assay [18], 95.6%. In addition, the growth was 25.9% in [19] and 101% in [20].

Regarding `O=C(/C(=C/c1ccc([N+](=O)[O-])cc1)SCc1ccc(Cl)cc1)c1ccc(F)cc1`, the growth in [1] is 57%; in assay [2] it was 66.7%; in assay [3], 100%; in assay [4] it was 68.7%; in assay [5], 83.1%; in assay [6], 80.3%. In addition, the growth is -1.33% (active) in [7]; 80.5% in assay [8]; 76.9% in assay [9]; 48.3% in assay [10]; 86.3% in [11]; 1.3% (active) in assay [12]. The growth was 85.7% in assay [13]; 56.3% in [14]; 92% in [15]; 76.1% in [16]; 84.9% in assay [17]; 88.6% in assay [18]. The results for the growth in assay [19] and in assay [20] were 92.5% and 47.3%, respectively.

As to `NC(=O)c1ccc2nc3c(n2c1)C(=O)C(=O)c1ccccc1-3`, the growth in assay [1] was -38.3% (active); in assay [2] it was -49.7% (active); in [3] it was -98.2% (active); in assay [4] it was -87.8% (active); in assay [5] it was -50.7% (active); in [6] it was -80.9% (active). The growth in assay [7] is -48.9% (active); in [8] it was -43.1% (active); in [9], -99.4% (active); in assay [10], -69% (active); in assay [11], -96.3% (active); in [12], -28.2% (active). The growth in assay [13] is -97.3% (active); in [14], -17.3% (active); in assay [15], -96.5% (active); in assay [16] it was -70.2% (active); in assay [17], -98.7% (active); in assay [18] it was -98.5% (active). The growth in [19] was -98.3% (active); in [20], -88% (active).

As to `COc1ccc(NC(=O)c2ccc(Nc3ncnc4[nH]c(C)c(C)c34)cc2)cc1`, the growth was 102% in [1]; 106% in assay [2]; 101% in assay [3]; 108% in assay [4]; 98.4% in assay [5]; 111% in assay [6]. The growth is 97.4% in assay [7]; 94.8% in assay [8]; 101% in assay [9]; 115% in assay [10]; 107% in assay [11]; 105% in assay [12]. Besides, the growth in assay [13] was 114%; in assay [14], 104%; in assay [15], 105%; in assay [16], 91.4%; in assay [17] it was 96.6%; in [18] it was 97.5%. For the same compound, the growth in assay [19] is 101%; in assay [20] it was 110%.

Consider `CC(=O)OCC1SC(OC(C)=O)C(NC(=O)/C=C/CCl)C(OC(C)=O)C1OC(C)=O` (stereo not given), for which the growth in [1] is 99.7%; in assay [2], 103%; in assay [3], 109%; in assay [4], 117%; in assay [5], 102%; in [6], 105%. Moreover, the growth in [7] is -9.03% (active); in [8], 89.1%; in [9], 124%; in [10], 107%; in assay [11], 104%; in assay [12], 91.6%. Also, the growth in assay [13] is 99.6%; in assay [14], 102%; in [15], 108%; in [16] it was 97.9%; in assay [17], 111%; in assay [18], 109%. For the same compound, the growth was 83% in assay [19] and 93.6% in assay [20].
